Measurements taken from PubChem BioAssay (Tox21).
Values without a mark were called inactive. Inconclusive results are not listed. Where a call stands in place of a potency, no number is given. Active and inactive are the calls of the source. Unless noted, calls come from the whole dose curve; as a rule, active = well fitted curve in the direction sought with a large enough effect in the repeat runs; inconclusive = weak or mixed curves; inactive = no such curve, though single readings can be large; an effect the other way counts as inactive or inconclusive.

What was measured:
[1] = qHTS assay to identify small molecule antagonists of the estrogen receptor beta (ER-beta) signaling pathway - cell viability counter screen (AID 1259382);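 note: HEK293T cells carrying ER-beta-UAS-bla reporter stimulated with estradiol; series mostly up to about 92 µM; nearly all actives have a fitted effect of over 55% in size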
Procedure, shortened: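 ER-beta-UAS-bla HEK293T cells (2,000/well, 2% charcoal-stripped FBS) were pre-incubated 6 hr at 37C, then given compound plus 1nM final 17-beta-estradiol for 16 hr. Viability was read in the same wells by CellTiter-Glo luminescence after 30 min at room temperature.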

[2] = biological target: Estrogen receptor (Homo sapiens) (UniProt P03372); test: qHTS assay to identify small molecule agonists of the estrogen receptor alpha (ER-alpha) signaling pathway in the presence of an antagonist (AID 1259383; calls by dose curve; note: top concentration of the series differs between compounds; nearly all actives have a fitted effect of over 15% in size)
Procedure, shortened: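 VM7Luc4E2 cells (endogenous full-length ER-alpha, 4×ERE-luciferase) were precultured 5 days in phenol red-free medium with 10% charcoal-stripped FBS, given 10.0nM ICI-182,780 (final), then treated with compounds at 15 concentrations for 22hr at 37C; luminescence read with ONE-Glo.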

[3] = qHTS assay to identify small molecule agonists or antagonists of the thyroid stimulating hormone receptor (TSHR) signaling pathway - wild type cell line counter screen (AID 1259384; calls by dose curve)
Procedure, shortened: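 Wild-type HEK293 cells were plated 18 h at 37 C/5% CO2, pin-dosed with compound plus Ro20-1724 medium, held 30 min at room temperature, then given cAMP-d2 and anti-cAMP-cryptate; fluorescence was read after 1 h. Fifteen concentrations, triplicate.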

[4] = biological target: Thyrotropin receptor (Homo sapiens) (UniProt P16473); test: qHTS assay to identify small molecule antagonists of the thyroid stimulating hormone receptor (TSHR) signaling pathway (AID 1259385; calls by dose curve; note: nearly all actives have a fitted effect of over 20% in size)
Procedure, shortened: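 TSHR-HEK293 cells were plated and held 18 h at 37C/5% CO2, then given compound plus Ro20-1724 and stimulated with TSH at 1.5 ng/mL final. After 30 min at room temperature, cAMP was detected with cAMP-d2/anti-cAMP-cryptate (1 h) by fluorescence.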

[5] = qHTS assay to identify small molecule agonists of the estrogen receptor alpha (ER-alpha) signaling pathway in the presence of an antagonist - cell viability counter screen (AID 1259386);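 note: series mostly up to about 92 µM; cells exposed to compounds for 22 h at 37 °C before the viability read; nearly all actives have a fitted effect of over 30% in size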
Procedure, shortened: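 VM7Luc4E2 cells (endogenous full-length ER-alpha, 4×ERE-luciferase) were held 5 days in phenol red-free medium with 10% charcoal-stripped FBS, plated, then given 10.0nM ICI-182,780 and compounds at 15 concentrations for 22hr at 37C; viability read by CellTiter-Fluor fluorescence.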

[6] = biological target: Progesterone receptor (Homo sapiens) (UniProt P06401); test: qHTS assay to identify small molecule agonists of the progesterone receptor (PR) signaling pathway (AID 1346784; calls by dose curve; note: nearly all actives have a fitted effect of over 30% in size)
Procedure, shortened: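 Reporter assay, GripTite PR-UAS-bla HEK 293T cells: 16 hr exposure to DMSO-dissolved compounds at 37C, 5% CO2, in steroid-depleted (2% charcoal-stripped FBS) medium; beta-lactamase measured by FRET fluorescence.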

[7] = biological target: Progesterone receptor (Homo sapiens) (UniProt P06401); test: qHTS assay to identify small molecule antagonists of the progesterone receptor (PR) signaling pathway (AID 1346795; active = well fitted inhibition curve with a large enough effect in the signal ratio in the repeat runs, not every such curve was filed as active; the % refers to the signal ratio)
Procedure, shortened: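 Stimulus R5020 at 1 nM final; cells HEK293T PR-UAS-bla; medium with 2% charcoal-stripped FBS; compound exposure 16 hr at 37C, 5% CO2; detection by FRET beta-lactamase substrate, 2 hr, room temperature.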

[8] = qHTS assay to identify small molecule antagonists of the progesterone receptor (PR) signaling pathway - cell viability counter screen (AID 1346798); note: series mostly up to about 92 µM; nearly all actives have a fitted effect of over 50% in size
Procedure, shortened: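 In the same plates used for the beta-lactamase readout, cell viability of compound- and R5020-treated PR-UAS-bla HEK293T cells (16 hr, 37C) was assessed by CellTiter-Glo luminescence.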

[9] = qHTS assay to identify small molecule agonists of the progesterone receptor (PR) signaling pathway - cell viability counter screen (AID 1346799; calls by dose curve; note: nearly all actives have a fitted effect of over 45% in size)
Procedure, shortened: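 Multiplexed viability read: CellTiter-Glo luminescence, 30 min RT, following LiveBLAzer FRET measurement on PR-UAS-bla HEK293T cells exposed to compounds 16 hr.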

[10] = qHTS assay to identify small molecule antagonists of the TGF-beta/Smad signaling pathway - cell viability counter screen (AID 1346824); note: nearly all actives have a fitted effect of over 50% in size
Procedure, shortened: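 SBE-bla HEK 293T cells were plated overnight at 37 C, then given compounds in DMSO plus TGF-beta1 (added as 0.25 ng/mL solution) for 5 hr. After the bla read, CellTiter-Glo was added to the same wells and luminescence read after 30 min at room temperature.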

[11] = qHTS assay to identify small molecule agonists of the TGF-beta/Smad signaling pathway - cell viability counter screen (AID 1346829); note: top concentration of the series differs between compounds; nearly all actives have a fitted effect of over 45% in size
Procedure, shortened: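 Compound-treated SBE-bla HEK 293T cells (5 hr, 37 C) were assessed for viability with CellTiter-Glo in parallel with the reporter read.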

[12] = biological target: Thyrotropin-releasing hormone receptor (Homo sapiens) (UniProt P34981); test: qHTS assay to identify small molecule antagonists of the thyrotropin-releasing hormone receptor (TRHR) signaling pathway (AID 1346877; active = well fitted inhibition curve with a large enough effect in the repeat runs, not every such curve was filed as active; note: series mostly up to about 51 µM)
Procedure, shortened: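 TRHR-expressing HEK293 cells were seeded, cultured 18 h at 37 °C, then loaded with calcium dye for 2 h. Compounds were pre-incubated 5 min at room temperature before 1 nM TRH (final) was added, and kinetic fluorescence was recorded for 3 min.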

[13] = biological target: Thyrotropin-releasing hormone receptor (Homo sapiens) (UniProt P34981); test: qHTS assay to identify small molecule agonists of the thyrotropin-releasing hormone receptor (TRHR) signaling pathway (AID 1346891; calls by dose curve; note: series mostly up to about 58 µM)
Procedure, shortened: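 Readout was intracellular calcium fluorescence in TRHR-Hek293 cells. Cells were incubated 18 h, dye-loaded 2 h at 37 °C, and treated with compound in agonist mode.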

[14] = Human pregnane X receptor (PXR) small molecule agonists, qHTS cell viability counter screen (AID 1346977); note: nearly all actives have a fitted effect of over 50% in size
Procedure, shortened: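 In each well, the PXR reporter HepG2 line was checked for viability: CellTiter-Fluor reagent added 23hr post-dosing, fluorescence read after 1hr incubation at 37C.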

[15] = Caspase-3/7 induction in HepG2 cells by small molecules, qHTS assay (AID 1346978); note: nearly all actives have a fitted effect of over 15% in size
Procedure, shortened: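 Wild-type HepG2 cells (2,000/well) were settled 5 h at 37 C, 5% CO2, then exposed to compounds in DMSO for 17 h. Caspase-3/7 activity was read by luminescence 30 min after adding Caspase-Glo 3/7 reagent at room temperature.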

[16] = Caspase-3/7 induction in CHO-K1 cells by small molecules, qHTS cell viability counter screen (AID 1346979); note: nearly all actives have a fitted effect of over 35% in size
Procedure, shortened: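 Following a 5hr settling period, CHO-K1 cells at 1,500 per well received DMSO-dissolved compounds. Cell viability was quantified 16hr later by CellTiter-Fluor fluorescence, measured after 1hr with reagent at 37C.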

[17] = Caspase-3/7 induction in CHO-K1 cells by small molecules, qHTS assay (AID 1346980); note: nearly all actives have a fitted effect of over 15% in size
Procedure, shortened: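 Wild-type cells were seeded at 1,500 per well and settled 5 hr at 37 C, 5% CO2, then exposed to DMSO-dissolved compounds for 17 hr. Caspase-Glo 3/7 reagent was added, and luminescence was read after 30min at room temperature.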

[18] = Caspase-3/7 induction in HepG2 cells by small molecules, qHTS cell viability counter screen (AID 1346981); note: series mostly up to about 92 µM; nearly all actives have a fitted effect of over 30% in size
Procedure, shortened: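 Wild-type HepG2 cells (2,000/well) were allowed to settle for 5 hr at 37 C, 5% CO2, then dosed with compounds in DMSO by pin transfer. After 16 hr at 37 C, CellTiter-Fluor was added and fluorescence read 1 hr later.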

[19] = biological target: Nuclear receptor subfamily 1 group I member 2 (Homo sapiens) (UniProt O75469); test: Human pregnane X receptor (PXR) small molecule agonists, qHTS assay (AID 1346982); note: nearly all actives have a fitted effect of over 35% in size; note: potency is the fitted concentration of half-maximal effect
Procedure, shortened: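 PXR-Luc HepG2 cells (CYP3A4 promoter-driven luciferase) were seeded in medium with 5% charcoal-stripped FBS, left 5 hr at 37 C, then exposed to compounds in DMSO for 24 hr. Luminescence was read after ONE-Glo addition.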

[20] = qHTS assay to identify small molecule agonists of the TGF-beta/Smad signaling pathway (AID 1346859; active = well fitted activation curve with a large enough effect in the signal ratio in the repeat runs, not every such curve was filed as active; the % refers to the signal ratio; note: series mostly up to about 77 µM)
Procedure, shortened: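 Screening used HEK 293T SBE-bla cells at 4,000/well. Test agents: 5 hr, 37 C. Detection: FRET substrate, 2 hr RT, then excitation 405 nm with emissions at 460 and 530 nm.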

Chain of Thyrotropin receptor (Homo sapiens) (P16473 whole entry, looked up): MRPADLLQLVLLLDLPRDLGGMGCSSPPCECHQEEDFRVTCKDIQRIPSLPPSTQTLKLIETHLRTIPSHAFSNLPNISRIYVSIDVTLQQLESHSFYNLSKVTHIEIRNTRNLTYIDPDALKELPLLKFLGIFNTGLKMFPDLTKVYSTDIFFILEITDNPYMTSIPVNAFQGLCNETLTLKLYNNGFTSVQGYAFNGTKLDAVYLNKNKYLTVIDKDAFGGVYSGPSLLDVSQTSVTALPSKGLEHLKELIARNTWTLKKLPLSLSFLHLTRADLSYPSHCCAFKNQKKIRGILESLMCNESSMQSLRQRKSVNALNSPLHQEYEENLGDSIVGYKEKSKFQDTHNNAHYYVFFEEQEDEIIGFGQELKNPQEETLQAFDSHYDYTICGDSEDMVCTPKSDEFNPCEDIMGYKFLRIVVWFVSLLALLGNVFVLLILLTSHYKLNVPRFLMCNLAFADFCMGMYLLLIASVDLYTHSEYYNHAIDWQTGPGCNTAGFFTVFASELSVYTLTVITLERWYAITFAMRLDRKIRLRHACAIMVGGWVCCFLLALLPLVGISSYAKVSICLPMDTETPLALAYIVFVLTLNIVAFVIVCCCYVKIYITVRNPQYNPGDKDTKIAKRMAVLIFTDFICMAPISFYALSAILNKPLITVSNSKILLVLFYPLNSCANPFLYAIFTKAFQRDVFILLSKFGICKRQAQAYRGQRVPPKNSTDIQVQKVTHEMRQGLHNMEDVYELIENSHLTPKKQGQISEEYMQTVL
Chain of Estrogen receptor (Homo sapiens) (P03372 whole entry, looked up): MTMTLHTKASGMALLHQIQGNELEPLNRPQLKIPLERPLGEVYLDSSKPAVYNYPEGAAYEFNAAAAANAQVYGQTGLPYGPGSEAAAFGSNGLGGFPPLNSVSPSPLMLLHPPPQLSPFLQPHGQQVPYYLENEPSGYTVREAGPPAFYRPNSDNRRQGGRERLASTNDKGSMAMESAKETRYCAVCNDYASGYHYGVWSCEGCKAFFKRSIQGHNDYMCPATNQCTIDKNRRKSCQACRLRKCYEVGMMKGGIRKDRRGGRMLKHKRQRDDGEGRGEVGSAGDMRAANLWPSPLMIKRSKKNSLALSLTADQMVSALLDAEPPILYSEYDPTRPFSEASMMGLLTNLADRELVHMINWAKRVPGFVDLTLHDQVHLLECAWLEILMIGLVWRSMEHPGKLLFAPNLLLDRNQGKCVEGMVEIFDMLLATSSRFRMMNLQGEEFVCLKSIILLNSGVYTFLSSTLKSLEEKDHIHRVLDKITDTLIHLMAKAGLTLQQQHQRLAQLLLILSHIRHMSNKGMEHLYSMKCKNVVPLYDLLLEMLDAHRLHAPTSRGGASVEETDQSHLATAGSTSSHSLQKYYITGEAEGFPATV
Chain of Thyrotropin-releasing hormone receptor (Homo sapiens) (P34981 whole entry, looked up): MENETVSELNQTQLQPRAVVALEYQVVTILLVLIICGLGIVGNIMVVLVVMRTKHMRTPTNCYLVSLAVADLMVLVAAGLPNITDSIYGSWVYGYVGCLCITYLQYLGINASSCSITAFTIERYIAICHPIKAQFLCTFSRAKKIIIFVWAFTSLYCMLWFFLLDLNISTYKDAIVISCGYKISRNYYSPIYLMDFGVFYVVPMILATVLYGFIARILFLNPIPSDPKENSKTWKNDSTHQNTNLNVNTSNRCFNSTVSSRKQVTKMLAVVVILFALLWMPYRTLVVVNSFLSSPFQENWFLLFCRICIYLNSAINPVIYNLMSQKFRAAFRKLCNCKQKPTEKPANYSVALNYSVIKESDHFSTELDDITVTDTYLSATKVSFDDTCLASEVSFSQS
Chain of Progesterone receptor (Homo sapiens) (P06401 whole entry, looked up): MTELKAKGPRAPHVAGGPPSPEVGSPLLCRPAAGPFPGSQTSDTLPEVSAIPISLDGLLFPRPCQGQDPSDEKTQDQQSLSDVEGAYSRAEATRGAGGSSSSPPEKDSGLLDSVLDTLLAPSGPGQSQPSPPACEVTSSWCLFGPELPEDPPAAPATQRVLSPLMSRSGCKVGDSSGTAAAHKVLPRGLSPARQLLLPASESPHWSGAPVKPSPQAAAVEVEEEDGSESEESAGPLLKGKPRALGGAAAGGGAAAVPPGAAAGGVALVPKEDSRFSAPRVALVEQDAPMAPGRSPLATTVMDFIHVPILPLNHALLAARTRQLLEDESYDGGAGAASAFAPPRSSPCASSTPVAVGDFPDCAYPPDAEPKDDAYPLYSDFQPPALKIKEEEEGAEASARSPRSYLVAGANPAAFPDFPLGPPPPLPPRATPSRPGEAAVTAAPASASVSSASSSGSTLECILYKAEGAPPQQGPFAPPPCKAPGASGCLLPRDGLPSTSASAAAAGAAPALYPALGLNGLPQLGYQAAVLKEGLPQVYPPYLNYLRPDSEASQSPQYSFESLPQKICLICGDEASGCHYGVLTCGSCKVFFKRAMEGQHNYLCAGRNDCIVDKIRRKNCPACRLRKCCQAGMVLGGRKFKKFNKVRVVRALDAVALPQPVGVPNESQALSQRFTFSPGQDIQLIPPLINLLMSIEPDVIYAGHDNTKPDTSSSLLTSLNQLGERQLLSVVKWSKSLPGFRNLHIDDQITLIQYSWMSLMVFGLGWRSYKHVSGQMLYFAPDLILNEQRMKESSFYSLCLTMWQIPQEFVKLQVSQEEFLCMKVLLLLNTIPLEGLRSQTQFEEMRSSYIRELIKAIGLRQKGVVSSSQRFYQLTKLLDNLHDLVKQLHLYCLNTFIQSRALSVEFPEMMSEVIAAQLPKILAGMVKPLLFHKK
Chain of Nuclear receptor subfamily 1 group I member 2 (Homo sapiens) (O75469 whole entry, looked up): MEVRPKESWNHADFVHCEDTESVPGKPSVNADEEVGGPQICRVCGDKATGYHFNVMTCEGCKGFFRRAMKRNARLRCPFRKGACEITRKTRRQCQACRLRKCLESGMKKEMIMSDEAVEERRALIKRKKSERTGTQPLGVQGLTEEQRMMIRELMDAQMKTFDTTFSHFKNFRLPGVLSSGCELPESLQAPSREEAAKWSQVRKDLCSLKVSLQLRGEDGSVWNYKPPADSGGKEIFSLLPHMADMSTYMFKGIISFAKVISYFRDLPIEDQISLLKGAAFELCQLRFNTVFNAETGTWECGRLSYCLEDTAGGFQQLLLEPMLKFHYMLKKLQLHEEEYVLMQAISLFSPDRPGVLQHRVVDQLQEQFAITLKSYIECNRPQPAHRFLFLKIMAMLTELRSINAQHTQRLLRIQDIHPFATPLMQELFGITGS

Row | Structure (SMILES) | outcome [1] | Potency [2] | outcome [3] | outcome [4] | outcome [5] | Potency [6] | Potency [7] | outcome [8] | outcome [9] | outcome [10] | outcome [11] | outcome [12] | outcome [13] | outcome [14] | outcome [15] | Potency [16] | outcome [17] | outcome [18] | Potency [19] | outcome [20]
1 | CC1(C)[C@H]2CC[C@](C)(C2)[C@H]1O | inactive | inactive | inactive | inactive | inactive | inactive | inactive | inactive | inactive | inactive | inactive | inactive | inactive | inactive | inactive | inactive | inactive | inactive | inactive | –
2 | Nc1nnnn1-c1ccccc1 | inactive | inactive | inactive | inactive | inactive | inactive | inactive | inactive | inactive | inactive | inactive | inactive | inactive | inactive | inactive | inactive | inactive | inactive | inactive | inactive
3 | CC1OCCC1=O (centres undefined) | inactive | inactive | inactive | inactive | inactive | inactive | inactive | inactive | inactive | inactive | inactive | inactive | inactive | inactive | inactive | inactive | inactive | inactive | inactive | –
4 | O=C[O][Al]([O]C=O)[O]C=O | inactive | inactive | inactive | inactive | inactive | inactive | inactive | – | inactive | inactive | inactive | inactive | inactive | inactive | inactive | inactive | inactive | inactive | inactive | inactive
5 | CCCCCCCCCOC(=O)c1ccccc1C(=O)OCCCCCCCCC | inactive | inactive | inactive | inactive | inactive | inactive | inactive | inactive | – | inactive | inactive | inactive | inactive | inactive | inactive | inactive | inactive | inactive | 19.3 µM (active) | inactive
6 | O=C1OCCO1 | inactive | inactive | inactive | inactive | inactive | inactive | inactive | inactive | inactive | inactive | inactive | inactive | inactive | inactive | inactive | inactive | inactive | inactive | inactive | –
7 | O=C1CCCCO1 | inactive | inactive | inactive | inactive | inactive | inactive | inactive | inactive | inactive | inactive | inactive | inactive | inactive | inactive | inactive | inactive | inactive | inactive | inactive | –
